# Source: PubChem BioAssay (National Center for Advancing Translational Sciences (NCATS))
# IL1B secr inh = qHTS for Inhibitors of Inflammasome Signaling: IL-1-beta AlphaLISA Primary Screen; AID 743279, 2014; activity change, % at 57.5 µM; THP-1 LPS/ATP IL-1B secretion, AlphaLISA, 16 h; hits give low values; 360,000 tested, 4.7% active; in the data active means activity change below about -50%; inconclusive means mostly about -30% to -49%; further: on the % scale 0 is the no-effect control and ±100 the full control effect
#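 Secreted IL-1B measured by AlphaLISA bead assay after 16 h compound exposure of THP-1 cells; compounds (final up to 57.5 uM) added 1 h before LPS (250 ng/mL) and ATP (1.25 mM) stimulation; lower signal means less secretion.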
# PINK1 expr mod = A Quantitative High throughput Screen to Identify Chemical Modulators of PINK1 Expression. PINK1 immunofluorescence, high-content cytometry, 24 h. Potency, µM (titrated, usually from 76.6 µM), inactives show at the highest dose activation (PINK1 increase), usual class: activators. 410,000 tested, 0.2% active. AID 624263, 2012; active means well fitted activation curve with a large enough effect; inconclusive means small, poorly fitted or top-dose-only effect; cell line not stated here; further: potency means the concentration at half of the fitted maximal effect; % of control where 0% means no effect; nearly all actives have a fitted effect of over 65% in size
#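 PINK1 protein level read as immunofluorescence by microplate cytometer in a fixed, stained stable cell line after 24 h exposure to five compound concentrations, with CCCP as control.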
# ATXN2 expr inh = Primary qHTS for Inhibitors of ATXN expression. HEK-293 ATXN2-luciferase reporter, luminescence, 24 h. Potency, µM (titrated, usually from 57 µM), for inactives: at the top dose activity change, negative = inhibition, most hits filed as inhibitors. 360,000 tested, 0.72% active. AID 1745845, 2022; further: potency means the concentration at half of the fitted maximal effect; on the % scale 0 is the no-effect control and ±100 the full control effect; nearly all actives have a fitted effect of over 55% in size
#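 qHTS (up to 57 uM final) was run with 24 h compound exposure of reporter cells at 37 °C. Each well was multiplexed: SteadyGlo luminescence measured ATXN2-luciferase expression after a fluorogenic Gly-Phe-AFC viability readout (25 uM final).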
# MCF10A rereplic = A quantitative high throughput screen for small molecules that induce DNA re-replication in MCF 10a normal breast cells. 350,000 tested, 2.9% active. AID 624296, 2012. Potency, µM (top dose mostly 46.1 µM), without a hit: at the top dose activity, positive = re-replication, usual class: activators. MCF 10A DNA re-replication, Hoechst nuclear intensity, 48 h; further: potency means the concentration at half of the fitted maximal effect; % of control where 0% means no effect; nearly all actives have a fitted effect of over 50% in size
# ATXN viability = Viability Counterscreen for Primary qHTS for Inhibitors of ATXN expression | 400,000 tested, 0.49% active | S2 cells (HEK-293 line with an ATXN2-luciferase reporter) viability, CellTiter-Fluor protease fluorescence, 24 h | Potency, µM (series often up to 56.7 µM), actives largely listed as cytotoxic; further: potency means the concentration at half of the fitted maximal effect; nearly all actives have a fitted effect of over 40% in size
# SW480 rereplic = A quantitative high throughput screen for small molecules that induce DNA re-replication in SW480 colon adenocarcinoma cells | SW480 DNA re-replication, Hoechst DNA content imaging, 48 h | Potency, µM (series often up to 46.1 µM), for inactives: at the highest dose re-replication activation, hits mostly activators | 340,000 tested, 1.8% active; further: potency means the concentration at half of the fitted maximal effect; % of control where 0% means no effect; nearly all actives have a fitted effect of over 55% in size
#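 Hoechst fluorescence of nuclei (405 nm excitation, 500-530 nm emission) measured by plate-scanning imager after 48 hr compound exposure at 37 C; re-replication scored as increased number of nuclei with elevated intensity.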
# The depositor's hits bear a star; i = inactive; ? = inconclusive; · = not tested or not shown; [ ] = dose if it differs, or a comment. Shown are actives, neighbours in structure and some others; about 7.1% of the full set was active somewhere. Unless noted, the call rests on the fitted dose curve; in most records, active means well fitted curve in the direction sought with a large enough effect; inconclusive means small, poorly fitted or top-dose-only effect, or another doubt; inactive means no such curve, though single readings can be large; an effect the other way counts as inactive or inconclusive.
SMILES,IL1B secr inh,PINK1 expr mod,ATXN2 expr inh,MCF10A rereplic,ATXN viability,SW480 rereplic
Cc1ccc(NC(=O)CN2C(=O)c3cccnc3Sc3ccccc32)cc1C,·,2%,·,·,·,·
COc1cc(OC)c2c(OC)c(-c3ccc4c(c3)OCO4)c(=O)oc2c1,·,0%,·,·,·,·
Cc1cc(C)c(/C=N/NC(=O)c2nnn(-c3nonc3N)c2CN2CCC(C)CC2)c(C)c1,-14,13%,-23%,?,?,?
Cc1cc(NC(=O)CSc2nc3c(sc4ccccc43)c(=O)n2CCCN2CCOCC2)n[nH]1,-1,10%[38.3 µM],1.4µM*,?,?,7.3µM*
CCCCCNc1nc(N2CCCC2)c2c(c1C#N)CCN(C)C2,-51*,5%,-22%,11µM*,?,?
NCC/C=C1/c2ccccc2CSc2ccccc21,-18,-1%,-30%,-12%,i,?
COc1cccc(-c2cc(NC(C)=O)c3ncc(-c4ccc(OC)c(OC)c4)n3c2)c1,-81*,4%,-2%,·,i,·
COc1ccc(-c2csc(Nc3cc(C)ccn3)n2)cc1OC,-87*,-1%,46%,?,i,1%
Cc1cc(Cl)ccc1NC(=O)CCC(=O)N/N=C/c1cc([N+](=O)[O-])ccc1O,68,0%,-3%[11.3 µM],0%,i,20%
CCCCOCCCNC(=O)C[C@@H]1C[C@@]2(C(=O)OC)CCCCC=C2N(Cc2ccccc2)C1=O,-8,0%,-9%,·,i,·
CCN(CC)CCn1c(=N)n(CC(=O)c2ccc(C)cc2)c2ccccc21,-59*,2%,-13%,?,i,-5%
Cc1ccc(C(C#N)c2ccc3c(C(F)(F)F)cc(C(F)(F)F)nc3n2)cc1 (centres undefined),?,8.9µM*,?,9%,?,-9%
CCOc1ccc(OCCC(=O)OCC(=O)N2CCN(S(=O)(=O)c3ccc(Cl)cc3)CC2)cc1,-85*,12%,47%,?,i,?
CC1CN(C(=O)N2CCC(C(=O)N3CCN(c4ccccc4)CC3)CC2)c2cc(Cl)ccc2O1 (centres undefined),·,-1%,·,·,·,·
Cc1ccn2c(c1)nc(=O)c1cc(S(=O)(=O)N3CCC(C)CC3)c(Cl)cc12,·,-1%,-2%,·,i,·
CCC1CSC(Nc2ccc(C(=O)/C=C/c3ccc(Oc4ccccc4)cc3)cc2)=N1 (centres undefined),?,4%,?,?,?,?
CCOC(=O)c1ccc(N/C(=N\S(=O)(=O)c2ccc(F)cc2F)c2ccccc2)cc1,-5,-1%,4%,2%,i,-3%
COC(=O)C1CCN(C(=O)CSc2nc3ccc(OC)cc3[nH]2)CC1,-64*,1%,4%,-10%,i,-5%
Cc1cc(NC(=O)c2cc(-c3ccncc3)nc3c(C)cccc23)no1,37,8%,-18%,?,i,6.5µM*
CC(C)CNC(=O)c1cc(-c2ccco2)on1,-20,7%[38.3 µM],-9%,-2%,i,4%
COc1ccc(C(=O)/C=C/c2ccc(O)cc2)c(O)c1CC=C(C)C,-72*,-1%,?,23µM*,·,2%
CCN(CC)c1ncnc2c1ncn2[C@H]1CN(Cc2ccc(-c3ccccc3)cc2)C[C@@H](CO)O1,-54*,10%,?,·,i,·
CCC1CCc2c(sc(NC(=O)C3c4ccccc4Oc4ccccc43)c2C(=O)OC)C1 (centres undefined),·,9%,4%,·,i,·
Cc1cccc(NC(=O)CN2CCc3cc4c(cc3C2C)OCCCO4)c1 (centres undefined),-54*,0%,-35%,13%,i,?
COc1ccc(Nc2cc(C)nc3ccc(C)cc23)cc1,-21,1%,·,·,?,·
